# ALOX12 inh – Primary qHTS assay for inhibitors of human arachidonate 12S-lipoxygenase (ALOX12): Round 2. Polyunsaturated fatty acid lipoxygenase ALOX12 (Homo sapiens), P18054. purified 12hLO, xylenol orange hydroperoxide absorbance. Potency, µM (top dose mostly 108 µM), without a hit: at the highest dose activity change, negative = inhibition, usual class: inhibitors. 580,000 tested, 1.1% active. AID 1671190, 2021
#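 Hydroperoxide product was detected by ferrous iron/xylenol orange as the 573 to 405 nm absorbance ratio. Arachidonic acid at 40 uM (final) was turned over for 30 min at room temperature by 150 nM human 12hLO, pH 7.0 Hepes buffer, after 15 min compound preincubation.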
# DT40 TDP1 no CPT – qHTS for Inhibitors of human tyrosyl-DNA phosphodiesterase 1 (TDP1): qHTS in cells in absence of CPT; DT40 Tdp1-/- hTDP1 cells, no CPT, ATP luminescence, 48 h; Potency, µM (highest dose often 46.2 µM), for inactives: top-dose activity change, negative = growth inhibition, most hits filed as inhibitors; 420,000 tested, 15% active; AID 686978, 2013; note: nearly all actives have a fitted effect of over 55% in size
#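 Chicken DT40 Tdp1-/- cells complemented with human TDP1, screened without camptothecin (DMSO vehicle only), 400 cells/well. Compounds pin-transferred, cells incubated at 37 °C for at least 48 hr. Growth read as ATP-dependent luminescence (CellTiter-Glo, 30 min at RT).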
# RORgamma inh – qHTS for inhibitors of ROR gamma transcriptional activity; Drosophila S2 Gal4-RORgamma UAS-luciferase reporter, 20 h; Potency, µM (top dose mostly 53.6 µM), for the others: at the highest dose activity change, negative = inhibition, usual class: inhibitors; 310,000 tested, 5.4% active; note: nearly all actives have a fitted effect of over 60% in size
# Target sequence (P51450 whole entry, looked up, the tested form may be a part): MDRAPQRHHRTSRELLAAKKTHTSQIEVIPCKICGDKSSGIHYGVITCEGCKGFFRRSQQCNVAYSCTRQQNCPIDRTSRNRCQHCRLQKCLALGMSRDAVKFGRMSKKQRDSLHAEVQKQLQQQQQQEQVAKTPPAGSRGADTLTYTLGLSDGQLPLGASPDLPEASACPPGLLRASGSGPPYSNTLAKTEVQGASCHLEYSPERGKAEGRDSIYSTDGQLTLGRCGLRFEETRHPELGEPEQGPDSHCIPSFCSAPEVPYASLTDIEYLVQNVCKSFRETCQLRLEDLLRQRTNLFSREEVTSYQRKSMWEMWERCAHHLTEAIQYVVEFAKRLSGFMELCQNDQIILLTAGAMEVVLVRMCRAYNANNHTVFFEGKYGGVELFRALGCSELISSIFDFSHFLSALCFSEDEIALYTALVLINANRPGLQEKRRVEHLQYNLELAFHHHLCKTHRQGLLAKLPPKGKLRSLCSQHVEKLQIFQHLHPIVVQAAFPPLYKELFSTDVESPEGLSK
#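 Stable Schneider cell line, Gal4 DNA-binding domain fused to ROR gamma, UAS-luciferase. Cmpd 1 hr RT → CuSO4 700 uM final → 20 hr RT → luciferase reagent 10 min → luminescence.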
# ELG1 DNA repair – qHTS screen for small molecules that inhibit ELG1-dependent DNA repair in human embryonic kidney (HEK293T) cells expressing luciferase-tagged ELG1. HEK293T ELG1-luciferase reporter, luminescence, 16 h; DNA damage induced by 5-fluorouridine. 330,000 tested, 2.3% active. Potency, µM (titrated, usually from 46.1 µM), for the others: at the highest dose activity change, negative = inhibition, most hits filed as inhibitors; note: nearly all actives have a fitted effect of over 55% in size
#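 Overnight (16 hr) co-exposure of 2,000 cells/well to 5-fluorouridine and compound at 37 °C preceded detection. Luciferase was quantified via ONE-Glo luminescence; loss of signal denotes inhibition.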
# DT40 TDP1 CPT – qHTS for Inhibitors of human tyrosyl-DNA phosphodiesterase 1 (TDP1): qHTS in cells in presence of CPT; 420,000 tested, 12% active; Potency, µM (highest dose often 46.2 µM), without a hit: at the top dose activity change, negative = growth inhibition, actives largely listed as inhibitors; chicken DT40 Tdp1-/-;hTDP1 cells + 20 nM CPT, ATP luminescence, 48 h; note: nearly all actives have a fitted effect of over 55% in size
#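 Chicken DT40 Tdp1-/- cells stably complemented with human TDP1 were seeded at 400 cells/well in medium containing 20 nM camptothecin, exposed to pin-transferred compounds, and grown at 37 °C for at least 48 hr. Viability was read as ATP luminescence.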
# VP16 counter – VP16 counterscreen qHTS for inhibitors of ROR gamma transcriptional activity; Drosophila S2 Gal4-VP16 UAS-luciferase, luminescence, 20 h; Potency, µM (doses to about 53.6 µM), for inactives: top-dose activity, negative = inhibition, usual class: inhibitors; 310,000 tested, 3.5% active;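 note: Gal4-VP16 expression switched on by copper sulfate through the metallothionein promoter; nearly all actives have a fitted effect of over 50% in size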
# * = called active by the depositor; u = inconclusive; x = no result given; [ ] = another dose, or the depositor's remark. A selection: hits, their analogues and other compounds. The true share with any hit is near 15%. Calls come from the whole dose curve; as a rule, active = well fitted curve in the direction sought with a large enough effect; inconclusive = small, poorly fitted or top-dose-only effect, or another doubt; inactive = no such curve, though single readings can be large; an effect the other way counts as inactive or inconclusive. % is set by controls: 0 for no effect and ±100 for the full control effect; potency is the fitted concentration of half-maximal effect.
SMILES,ALOX12 inh,DT40 TDP1 no CPT,RORgamma inh,ELG1 DNA repair,DT40 TDP1 CPT,VP16 counter
CCOC(=O)c1ccc(NC(=S)NCCc2ccc(OC)c(OC)c2)cc1,u,u,10µM*,u,u,u
O=C(N[C@H](c1ccccn1)C1CC(O)C1)c1ccc2c(c1)ncn2CCO (stereo not given in full),-2.6%,x,x,x,x,x
CCOC(=O)c1c(NC(=O)CN(CC)CC)sc2c1CCN(C(=O)OCC)C2,0.7%,25.9µM*,u,u,u,u
CCOC(=O)c1ccc(N2C(=O)C3C(C2=O)C(C(=O)c2ccc(Cl)cc2)N2CCCC32)cc1 (stereo not given),-62.2%,20.6µM*,u,0.0%,14.6µM*,u
CCc1nnc(NC(=O)c2cc(-c3ccccn3)nc3ccc(Br)cc23)s1,8.8%,-11.8%,20µM*,-3.2%,-0.1%,u
O=C(COc1cccc(NC(=O)c2cccc([N+](=O)[O-])c2)c1)c1ccc(Br)cc1,0.0%,u,36.2%,9.2µM*,u,-6.6%
COC(=O)c1sccc1-c1ccc(C(=O)Nc2cccc(Cl)c2)o1,u,23.1µM*,20.9%,u,u,1.5%
Cc1nn(-c2ccccc2)c2nc(=O)n(-c3ccccc3)cc12,0.0%,7.31µM*,20.1%,0.7%,8.2µM*,-3.9%
COc1cc(CN2CCN(S(=O)(=O)c3ccc(NC(C)=O)cc3)CC2)cc(OC)c1OC,-29.8%,x,x,x,x,x
COCc1noc([C@@H]2CN(Cc3cccc(C#N)c3)C[C@H]2COC)n1,10.5%,x,x,x,x,x
CC(=O)c1c(C)oc2c1cc(NS(=O)(=O)c1ccc(C(C)(C)C)cc1)c1ccccc12,-28.2%,20.6µM*,x,x,u,x
COc1ccc(OC)c(-c2cc(C(=O)Nc3cccc(Cl)c3)no2)c1,12.2%,-18.4%,1.6%,13.3%,-23.5%,-1.2%
COc1ccc(Cl)cc1NC(=S)NCCc1ccc(F)cc1,x,6.3%,14.1µM*,-1.3%,u,17.8µM*
O=C(Nc1ccccn1)C1=C(c2ccccc2)S(=O)(=O)CCO1,-11.0%,x,x,x,x,x
Cc1noc(C)c1C(=O)OCC(=O)c1c(N)n(CC(C)C)c(=O)n(C)c1=O,-13.9%,u,7.9%,u,18.4µM*,6.4%
COc1ccc(C2=NN3C(=O)c4ccccc4C3C2)cc1 (stereo not given),22.7%,x,x,x,x,x
COc1ccccc1CNC(=O)c1ccc2ccccc2n1,-12.9%,u,-15.6%,10.5%,-28.4%,-4.5%
NC1CC(c2cc(N3CCN(c4cnccn4)CC3)nc(C3CC3)n2)C1 (stereo not given),25.1%,x,x,x,x,x
Cc1ccc(/C=C(\NC(=O)c2ccc(C)cc2)c2nc(=S)[nH][nH]2)cc1,20µM*,u,u,u,14.6µM*,u
COc1ccc2cc(C(=O)NCc3ccco3)c(=Nc3ccc(C(=O)O)cc3)oc2c1,0.0%,u,1.12µM*,u,u,2.82µM*
O=c1[nH]c2ccc(Cl)cc2c(-c2ccccc2)c1[N+](=O)[O-],-7.0%,-23.2%,1.26µM*,1.3%,-24.6%,-9.2%

# Screens: PubChem, National Center for Advancing Translational Sciences (NCATS)
